# Data from the supplement of paper PMC8728848.
# The entries come from a sample that favours the strongest signals as a whole.
# B1: Gal 7 (Homo sapiens) (protein)
# chain: MSNVPHKSSLPEGIRPGTVLRIRGLVPPNASRFHVNLLCGEEGGSDAALHFNPRLDTSEVVFNSKEGGSWGREERGPGVPFGRGQPFEVLIIASDDGFKAVVGDAQYHHFRHRLPLARVRLVEVGGDVQLDSVRIF
# Assays:
# Test in all cases: glycan array binding signal (z-score within array); higher = stronger binding
# Details in all cases: glycan notation: IUPAC condensed, linker removed
# [1] = molecular target: Fuc(a1-2)Gal(b1-3)GlcNAc(b1-3)GalNAc
# Procedure, shortened: (§1)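 Glycan array data were curated from 3228 arrays in the Consortium for Functional Glycomics database and kept only where the protein sequence was available. Glycan names were converted to IUPAC-condensed notation, and columns mapping to the same glycan were averaged. The binding signal is a within-array Z-score, averaged across arrays of the same protein sequence at different concentrations or buffers and across linkers. Negative Z-scores can be read as non-binding.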
# Fuc(a1-2)Gal(b1-4)Glc6S = molecular target: Fuc(a1-2)Gal(b1-4)Glc6S
# Procedure, shortened: as §1
# [2] = molecular target: Fuc(a1-2)Gal(b1-4)GlcNAc(b1-3)Gal(b1-4)GlcNAc
# Procedure, shortened: as §1
# [3] = molecular target: Fuc(a1-2)Gal(b1-4)GlcNAc(b1-3)Gal(b1-4)GlcNAc(b1-2)Man(a1-3)[Fuc(a1-2)Gal(b1-4)GlcNAc(b1-3)Gal(b1-4)GlcNAc(b1-2)Man(a1-6)]Man(b1-4)GlcNAc(b1-4)GlcNAc
# Procedure, shortened: as §1
# [4] = molecular target: Fuc(a1-2)Gal(b1-4)GlcNAc(b1-3)Gal(b1-4)GlcNAc(b1-3)Gal(b1-4)GlcNAc
# Procedure, shortened: as §1
# [5] = molecular target: Fuc(a1-2)Gal(b1-4)GlcNAc(b1-3)GalNAc
# Procedure, shortened: as §1
# [6] = molecular target: Fuc(a1-2)[Gal(a1-3)]Gal(b1-4)GlcNAc(b1-3)[Fuc(a1-2)[Gal(a1-3)]Gal(b1-4)GlcNAc(b1-6)]GalNAc
# Procedure, shortened: as §1
# [7] = molecular target: Fuc(a1-2)[Gal(a1-4)]Gal(b1-4)GalNAc
# Procedure, shortened: as §1
# [8] = molecular target: Fuc(a1-2)[GalNAc(a1-4)]Gal(b1-4)GlcNAc
# Procedure, shortened: as §1
# [9] = molecular target: Fuc(a1-3)[Gal(b1-4)]GlcNAc(b1-4)Gal(b1-4)[Fuc(a1-3)]GlcNAc
# Procedure, shortened: as §1
# Fuc(a1-4)GlcNAc = molecular target: Fuc(a1-4)GlcNAc
# Procedure, shortened: as §1
# Gal(a1-3)Gal(b1-3)Glc = molecular target: Gal(a1-3)Gal(b1-3)Glc
# Procedure, shortened: as §1
# [10] = molecular target: Gal(a1-3)Gal(b1-4)GlcNAc(b1-6)GalNAc
# Procedure, shortened: as §1
# [11] = molecular target: Gal(a1-4)Gal(b1-3)GlcNAc(b1-2)Man(a1-3)[Gal(a1-4)Gal(b1-3)GlcNAc(b1-2)Man(a1-6)]Man(b1-4)GlcNAc(b1-4)GlcNAc
# Procedure, shortened: as §1
# Gal(a1-4)Gal(b1-4)GlcNAc = molecular target: Gal(a1-4)Gal(b1-4)GlcNAc
# Procedure, shortened: as §1
# Gal(b1-3)Gal = molecular target: Gal(b1-3)Gal
# Procedure, shortened: as §1
# Gal(b1-3)Gal(b1-4)GlcNAc = molecular target: Gal(b1-3)Gal(b1-4)GlcNAc
# Procedure, shortened: as §1
# Gal(b1-3)GalNAc = molecular target: Gal(b1-3)GalNAc
# Procedure, shortened: as §1
# [12] = molecular target: Gal(b1-3)GalNAc(b1-3)Gal(b1-4)GlcNAc
# Procedure, shortened: as §1
# [13] = molecular target: Gal(b1-3)GlcNAc(b1-3)GalNAc
# Procedure, shortened: as §1
# [14] = molecular target: Gal(b1-3)GlcNAc(b1-6)Gal(b1-4)GlcNAc
# Procedure, shortened: as §1
# [15] = molecular target: Gal(b1-3)[Fuc(a1-4)]GlcNAc(b1-3)Gal(b1-4)[Fuc(a1-3)]GlcNAc
# Procedure, shortened: as §1
# [16] = molecular target: Gal(b1-4)GalNAc(b1-3)[Fuc(a1-2)]Gal(b1-4)GlcNAc
# Procedure, shortened: as §1
# Gal(b1-4)Glc6S = molecular target: Gal(b1-4)Glc6S
# Procedure, shortened: as §1
# [17] = molecular target: Gal(b1-4)GlcNAc(b1-2)[Gal(b1-4)GlcNAc(b1-6)]Man(a1-6)[Gal(b1-4)GlcNAc(b1-2)Man(a1-3)]Man(b1-4)GlcNAc(b1-4)[Fuc(a1-6)]GlcNAc
# Procedure, shortened: as §1
# [18] = molecular target: Gal(b1-4)GlcNAc(b1-2)[Gal(b1-4)GlcNAc(b1-6)]Man(a1-6)[GlcNAc(b1-4)][Gal(b1-4)GlcNAc(b1-2)Man(a1-3)]Man(b1-4)GlcNAc(b1-4)GlcNAc
# Procedure, shortened: as §1
# [19] = molecular target: Gal(b1-4)GlcNAc(b1-3)Gal(b1-4)GlcNAc(b1-2)Man(a1-3)[Gal(b1-4)GlcNAc(b1-3)Gal(b1-4)GlcNAc(b1-2)Man(a1-6)]Man(b1-4)GlcNAc(b1-4)GlcNAc
# Procedure, shortened: as §1
# [20] = molecular target: Gal(b1-4)GlcNAc(b1-3)Gal(b1-4)GlcNAc(b1-3)Gal(b1-4)GlcNAc
# Procedure, shortened: as §1
# [21] = molecular target: Gal(b1-4)GlcNAc(b1-3)Gal(b1-4)GlcNAc(b1-3)Gal(b1-4)GlcNAc(b1-2)Man(a1-3)[Gal(b1-4)GlcNAc(b1-3)Gal(b1-4)GlcNAc(b1-3)Gal(b1-4)GlcNAc(b1-2)Man(a1-6)]Man(b1-4)GlcNAc(b1-4)[Fuc(a1-6)]GlcNAc
# Procedure, shortened: as §1
# [22] = molecular target: Gal(b1-4)GlcNAc(b1-3)Gal(b1-4)GlcNAc(b1-3)Gal(b1-4)GlcNAc(b1-2)[Gal(b1-4)GlcNAc(b1-3)Gal(b1-4)GlcNAc(b1-3)Gal(b1-4)GlcNAc(b1-6)]Man(a1-6)[Gal(b1-4)GlcNAc(b1-3)Gal(b1-4)GlcNAc(b1-3)Gal(b1-4)GlcNAc(b1-2)Man(a1-3)]Man(b1-4)GlcNAc(b1-4)[Fuc(a1-6)]GlcNAc
# Procedure, shortened: as §1
binder,measurement,setting,value
B1,glycan array binding signal (z-score),[1],-0.125
same,glycan array binding signal (z-score),Fuc(a1-2)Gal(b1-4)Glc6S,0.834
same,glycan array binding signal (z-score),[2],5.81
same,glycan array binding signal (z-score),[3],5.09
same,glycan array binding signal (z-score),[4],7.12
same,glycan array binding signal (z-score),[5],0.082
same,glycan array binding signal (z-score),[6],-0.267
same,glycan array binding signal (z-score),[7],-0.319
same,glycan array binding signal (z-score),[8],-0.23
same,glycan array binding signal (z-score),[9],-0.214
same,glycan array binding signal (z-score),Fuc(a1-4)GlcNAc,-0.324
same,glycan array binding signal (z-score),Gal(a1-3)Gal(b1-3)Glc,1.04
same,glycan array binding signal (z-score),[10],-0.147
same,glycan array binding signal (z-score),[11],-0.011
same,glycan array binding signal (z-score),Gal(a1-4)Gal(b1-4)GlcNAc,-0.251
same,glycan array binding signal (z-score),Gal(b1-3)Gal,-0.328
same,glycan array binding signal (z-score),Gal(b1-3)Gal(b1-4)GlcNAc,-0.341
same,glycan array binding signal (z-score),Gal(b1-3)GalNAc,-0.006
same,glycan array binding signal (z-score),[12],0.962
same,glycan array binding signal (z-score),[13],0.04
same,glycan array binding signal (z-score),[14],-0.33
same,glycan array binding signal (z-score),[15],-0.289
same,glycan array binding signal (z-score),[16],-0.367
same,glycan array binding signal (z-score),Gal(b1-4)Glc6S,0.576
same,glycan array binding signal (z-score),[17],0.141
same,glycan array binding signal (z-score),[18],-0.186
same,glycan array binding signal (z-score),[19],2.23
same,glycan array binding signal (z-score),[20],0.945
same,glycan array binding signal (z-score),[21],4.99
same,glycan array binding signal (z-score),[22],4.93
